Assay results taken from the supplement of paper PMC6555819.

system: VDR:RXRa (NR concentration 270 nM, RXRa partner concentration 90 nM); test: PBM binding z-score (relative to random genomic background probes); higher = stronger binding; sequences stand for … in GC…GCGATTGACAGCGTAGAATGAAGG
Protocol: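 Protein-binding microarray (Agilent 4x180K custom design, double-stranded 60-nt probes: 5' GC cap, 34-nt variable region, 24-nt constant primer region; full probe sequence given). Purified or IVT nuclear receptor:RXRα heterodimers (3:1 NR:RXRα, mostly 270:90 nM) or homodimers were incubated for 1 h in PBS with 2% milk and no ligand, then detected with Alexa488 antibodies. Fluorescence from o1-orientation probes (~5 replicates averaged) was converted to z-scores against 500 random hg19 background probes. Variable regions are seed direct-repeat (DR0–DR5) sites, all their single-nucleotide variants and half-site ablations.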

Row | Sequence | PBM binding z-score
1 | GGAACGAGTGCAAGTTGATAGCAGAGTTTGATGG | 0.646
2 | ATCTCTAGGTAAAGATAGGTCAGTGAATGCAAAT | 1.13
3 | TCTAGTTGGTCACTGAGGTCACACACGACGGGTA | 6.51
4 | CCTACTGGGCCATCCGGTCATTGATATCAACGTT | 0.0642
5 | CCTTACGGCTCACTCCAGGTTATAGCATCGGAGT | 0.016
6 | ACTCAGAGGACAAAGGTCAGAGCTACGCCAGTGA | 3.62
7 | ATCGAGAGGTCGACGAGGTGAGTATACACCGTTT | 4.87
8 | CGAACGAGCGCATGAGTTGATAGCAAATGCCGAT | -0.307
9 | TCTTGTACATCAATAGAGGTTAAGAAAGTGCGCT | 2.07
10 | ATATGTAGGTTAACGGTCATTCAGGTTGGTTCGC | 2.32
11 | AGAACGAGGGCAATGAGATGATAGCACGGGTGGC | 0.474
12 | TCTTGTAGATCAATAGAGGTTAAGAGAGTGCGCT | 2.79
13 | TAGACAGGGTCAAAGGCCAGAGTACGAATGTCGA | 4.73
14 | AGAATGAGGTTATACGTAGATCAGGAAAGAAAGT | 1.51
15 | AATACAGGGTCACTAGGGCAGAGTAGGTACGAAT | 4.5
16 | GCTTGTAGATCAAGGTAAAGAAAGACTAAGCTAA | -0.118
17 | GCTAGTTGGTCAGTAGAAGGTCACACACCGGTCG | 2.65
18 | CATACAGGGTCAGCTAGGCCAGAGTGGGGACGGC | 4.01
19 | TAGCCCAGGTCATGGGCCAGTATACCACGCGAAC | 2.64
20 | CCTTACGGGTCATGGTTATAGCACGGGTGGTACG | 3.23

Row | Sequence | PBM binding z-score
21 | TCAGACAGGTGAAGGTAATTCAGGTACGCAGTCG | 1.1
22 | ACTTTTAGTTGACTTAGGGCAACCGATACGACGC | 0.839
23 | GCTGCTAGGTCAACTGACGGTCAGCTAAAGCTCG | 1.88
24 | ACAGACAGGTGATTGAAGGTAACTCAGCTGGACG | -0.21
25 | GTACCAAGGTGAATAGGTCGTTGGTGAGTAGGCG | 0.678
26 | CTTTACGGGTCACTCCAGGTTATAGCATCGGAGT | 4.46
27 | TCATATAGGTATAAGGTGAAAGTCGGTGTGGTAA | 1.06
28 | TCTGCCAGGTCAACGATGGTCAGCTAATCTGCTA | 2.49
29 | TCATATAGGTAATACAGGTCAAAGTCGGCATCTA | 4.07
30 | CCAGACAGGTGATAAGGTAACTCAGCCTCGATTA | -0.000379
31 | ATAGAAAGGTCGACGAGGTGAGTATACACCGTTT | 5.01
32 | CCTTGGAGGACAACAGGAGGTCAGAGCTGCCAGA | 1.99
33 | TCTAGTTGGTCACGGAGGCCACACACGACGGGTA | 2.19
34 | GCAGACAGGTGGAACGCAGGTAACTCAGGGTGGC | -0.675
35 | CCTACTGGGCCATTCTGAGGTCATTGATCATATG | 3.7
36 | TCTAGTTGGTCACGGAGGTCACATACGACGGGTA | 5.92
37 | TTGCCTAGGTCATTCAGGGGCCAGTATAGAAAGC | 3.15
38 | CTCGAAAGGTCGGCTGAGGTGAGTATACGGATAA | 2.95
39 | AGAATGAGGTTAAGATCAGGGAAACAGAATACAT | 1.19
40 | CCTAATTGGTCAAGGTCACACACGCTATAGGTAC | 4.03
